Assay outcomes (PubChem)
HT1080-NT tox = kills 2HG-producing HT-1080-NT fibrosarcoma cells. HT-1080-NT fibrosarcoma viability, CellTiter-Glo ATP luminescence, 48 h. Potency, µM (top dose mostly 46.1 µM), for inactives: top-dose activity, negative = less viability, actives largely listed as cytotoxic. AID 686970. 360,000 tested, 1.6% active;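 also: NT is the 2HG producing partner of a matched IDH1 knockdown line; potency is read from the fitted curve at half-maximal effect; 0% = DMSO-treated cells and -100% = media-only wells without cells; nearly all actives have a fitted effect of over 55% in size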
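Toxicity toward the 2HG-producing NT line was scored as %Activity, normalised to DMSO and no-cell wells, from CellTiter-Glo luminescence after 48 hours' treatment.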
IL1B secr inh = inhibitors of inflammasome signaling (IL-1 beta secretion); THP-1 LPS/ATP IL-1B secretion, AlphaLISA, 16 h; stronger effect = lower value; activity change, % at 57.5 µM; 360,000 tested, 4.7% active; in the data active = activity change below about -50%; inconclusive = mostly about -30% to -49%
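Secreted IL-1B measured by AlphaLISA bead assay after 16 h compound exposure of THP-1 cells; compounds (final up to 57.5 uM) added 1 h before LPS (250 ng/mL) and ATP (1.25 mM) stimulation; lower signal means less secretion.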
TDP1 cell CPT = DT40-hTDP1 cell growth loss with CPT; chicken DT40 Tdp1-/-;hTDP1 cells + 20 nM CPT, ATP luminescence, 48 h; Potency, µM (doses to about 46.2 µM), for the others: at the highest dose activity change, negative = growth inhibition, most hits filed as inhibitors; 420,000 tested, 12% active; AID 686979; also: potency is read from the fitted curve at half-maximal effect; nearly all actives have a fitted effect of over 55% in size
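Chicken DT40 Tdp1-/- cells stably complemented with human TDP1 were seeded at 400 cells/well in medium containing 20 nM camptothecin, exposed to pin-transferred compounds, and grown at 37 °C for at least 48 hr. Viability was read as ATP luminescence.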
DT40 TDP1 no CPT = qHTS for Inhibitors of human tyrosyl-DNA phosphodiesterase 1 (TDP1): qHTS in cells in absence of CPT | DT40 Tdp1-/- hTDP1 cells, no CPT, ATP luminescence, 48 h | Potency, µM (doses to about 46.2 µM), for the others: top-dose activity change, negative = growth inhibition, most hits filed as inhibitors | 420,000 tested, 15% active; also: potency is read from the fitted curve at half-maximal effect; nearly all actives have a fitted effect of over 55% in size
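Camptothecin absent (DMSO only). Human TDP1-complemented DT40 knockout cells, 400 cells/well, 37 °C for minimum 48 hr; ATP measured via CellTiter-Glo, 30 min dark incubation, luminescence.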
HT1080 IDH1KD tx = HT-1080 IDH1 knockdown cell toxicity (counter line); HT-1080 IDH1 knockdown viability, ATP luminescence, 48 h; Potency, µM (highest dose often 46.1 µM), without a hit: at the top dose activity, negative = toxicity, usual class: cytotoxic; 360,000 tested, 2% active; AID 686971;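 also: potency is read from the fitted curve at half-maximal effect; 0% = DMSO wells and -100% = cell-free medium wells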
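HT-1080-IDH1KD cells (IDH1 knocked down), 750/well in RPMI with 5% FBS, treated with compound 48 h at 37 degrees C. Viability by CellTiter-Glo luminescence, normalised to DMSO and no-cell wells; concentration-response curves classed.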
* = called active by the depositor; i = inactive; ? = inconclusive; / = no result shown. Only some compounds are listed: those with a hit (about 19% of all), similar ones and a draw of the others. Unless noted, calls follow the shape of the dose curve; as a rule, active = well fitted curve in the direction sought with a large enough effect; inconclusive = small, poorly fitted or top-dose-only effect, or another doubt; inactive = no such curve, though single readings can be large; an effect the other way counts as inactive or inconclusive. Unless noted, % is scaled to controls: 0 for no effect and ±100 for the full control effect.

SMILES	HT1080-NT tox	IL1B secr inh	TDP1 cell CPT	DT40 TDP1 no CPT	HT1080 IDH1KD tx
Cc1cc(Cl)ccc1NC(=S)NCc1ccc(S(N)(=O)=O)cc1	1.9%	16.9	?	-2.9%	1.7%
COc1ccccc1NC(=O)c1ccc(N2CC3CC(C2)c2cccc(=O)n2C3)c(NC(=O)c2ccncc2)c1 (configuration not stated)	6.6%	-12.5	6.4%	-26.3%	-1.6%
Cc1nn(CC(=O)Nc2ccc(S(N)(=O)=O)cc2)c(=O)c2ccccc12	-18.6%	23.4	17.3%	-4.1%	-11.1%
COc1cc(NC(=S)NCCC(c2ccccc2)c2ccccc2)cc(OC)c1	-27.8%	-7.8	?	18.4µM*	?
COc1cc(CN2C[C@@H](CO)O[C@@H](n3cnc4c(N(C)C)ncnc43)C2)cc(OC)c1OC	0.0%	0.0	-17.0%	-1.1%	-1.5%
CC(C)(C)S(=O)N1Cc2cc(C(=O)N3CCOCC3)nc(-c3cccc(Br)c3)c2[C@@H]1CCO (some centres not stated)	5.5%	-6.2	-18.7%	-22.5%	11.3%
O=C(c1ccc(Cl)c(S(=O)(=O)NCc2cccnc2)c1)N1CCCC1	-6.3%	-5.8	?	2.91µM*	-2.0%
COc1cccc(-c2noc(-c3ccc(Cl)nc3)n2)c1	4.1%	-75.3*	?	-17.7%	-3.3%
Cc1cc(C)cc(OCC(=O)Nc2nc(-c3ccccn3)cs2)c1	?	93.8	?	?	?
CCCn1nnnc1NC(=O)COc1ccc(CC)cc1	7.8%	-4.4	1.2%	-5.8%	1.2%
Cc1ccc(S(=O)(=O)N2[C@H](CC(=O)Oc3ccccc3)OC[C@@H]2C(C)C)cc1	-0.3%	15.4	13µM*	13µM*	-2.1%
O=C(NCc1ccc(F)cc1)c1cccc2c1C(=O)c1ccc(N3CCOCC3)cc1S2(=O)=O	-0.7%	-13.8	23.1µM*	?	3.8%
Cc1cc2nc(-c3ccc(SCC(=O)N4CCc5ccccc54)nc3)[nH]c2cc1C	-10.0%	109.2	9.2µM*	23.1µM*	-0.3%
COc1ccc(-c2onc3ccc(C(=O)/C=C/N(C)C)cc23)cc1	-18.6%	-3.2	13µM*	20.6µM*	0.5%
CCCCn1nnnc1C(c1cc2ccccc2o1)N1CCN(c2c(C)cccc2C)CC1 (configuration not stated)	10.5%	4.2	?	18.4µM*	15.9%
Cc1ccc(NC(=O)CSc2nc3ccccc3c(=O)n2CCCC(=O)N2CCCC2)cc1	-8.0%	-7.1	18.4µM*	20.6µM*	-8.4%
COc1ccccc1N1CCN(C2CCN(C(=O)COc3ccccc3)CC2)CC1	9.9%	-18.3	-12.5%	7.8%	-1.0%
CCN1CCN(c2ccc(S(=O)(=O)N3CCCCC3)cc2NC(=O)/C=C/c2ccc([N+](=O)[O-])cc2)CC1	?	-98.5*	?	?	16.4µM*
O=S(=O)(c1cccc(NC(=S)N2CCN(c3cccc(Cl)c3)CC2)c1)C(F)F	20.6µM*	?	?	?	23.1µM*
c1ccc(COc2ncnc3c2ncn3CCCN2CCN(Cc3cccc4ccccc34)CC2)cc1	16.4µM*	-3.9	?	9.2µM*	?
Clc1cncc(Cl)c1N/N=C/c1ccncc1	-14.5%	-94.9*	?	?	?
CCOC(=S)N/C(=N\S(=O)(=O)c1ccc(C)cc1)c1ccccc1	2.8%	6.8	?	-15.3%	-0.7%
COC(=O)c1ccc(/C=N/OCC(=O)NCc2ccc(F)cc2)cc1	-5.6%	-1.0	-28.2%	?	-11.8%
Cc1cccc(NC(=O)CSc2nc3ccc(NC(=O)c4cccs4)cc3s2)c1	/	/	13µM*	8.2µM*	/
CCOc1ccccc1N1CCN(C(=O)c2cc3ccccc3cc2OC)CC1	?	-6.8	3.66µM*	4.61µM*	5.17µM*
Cc1ccc(-n2c(CCc3ccccc3)nnc2SCC(=O)NCc2ccccc2)cc1C	-2.8%	-57.1*	?	23.1µM*	-2.2%
O=C(NCCN1CCOCC1)c1ccc(NS(=O)(=O)c2ccccc2)cc1	5.1%	i	7.3%	8.2%	14.5%
COc1cccc(/C=N/NC(=O)c2nnn(-c3nonc3N)c2CN(C)C2CCCCC2)c1	8.4%	-3.4	?	?	4.0%
